Laboratory results reported in the supplement of paper PMC3334620.
In all, about 33,000 sequences were measured (“E-score (-0.5 to 0.5)”: median about -0.053, highest 2% from about 0.37 on). What follows is part of a selection rich in the highest values, with near analogues and random picks from the rest.

Target: Hap1 (UniProt P0CE41)
Test: PBM E-score (8-mer binding enrichment) (E-score (-0.5 to 0.5)); higher = stronger / more preferred TF binding
Conditions: protein concentration: 200 nM; construct: GST-DNA-binding domain
Experimental: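 Universal 'all 10-mer' protein binding microarrays (Agilent AMADID 015681) probed with GST-tagged S. cerevisiae TFs (full-length or DBD) made by in vitro transcription/translation (PURExpress), about 100-200 nM. Bound TF was detected with fluorescent anti-GST. Each ungapped 8-mer (which stands for itself and its reverse complement) is scored by the PBM enrichment score (E-score), a modified Wilcoxon-Mann-Whitney statistic from -0.5 to +0.5, computed with the Universal PBM Analysis Suite. Scale: above 0.35 generally sequence-specific binding.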

Sequence of UniProt P0CE41 (P0CE41 whole entry): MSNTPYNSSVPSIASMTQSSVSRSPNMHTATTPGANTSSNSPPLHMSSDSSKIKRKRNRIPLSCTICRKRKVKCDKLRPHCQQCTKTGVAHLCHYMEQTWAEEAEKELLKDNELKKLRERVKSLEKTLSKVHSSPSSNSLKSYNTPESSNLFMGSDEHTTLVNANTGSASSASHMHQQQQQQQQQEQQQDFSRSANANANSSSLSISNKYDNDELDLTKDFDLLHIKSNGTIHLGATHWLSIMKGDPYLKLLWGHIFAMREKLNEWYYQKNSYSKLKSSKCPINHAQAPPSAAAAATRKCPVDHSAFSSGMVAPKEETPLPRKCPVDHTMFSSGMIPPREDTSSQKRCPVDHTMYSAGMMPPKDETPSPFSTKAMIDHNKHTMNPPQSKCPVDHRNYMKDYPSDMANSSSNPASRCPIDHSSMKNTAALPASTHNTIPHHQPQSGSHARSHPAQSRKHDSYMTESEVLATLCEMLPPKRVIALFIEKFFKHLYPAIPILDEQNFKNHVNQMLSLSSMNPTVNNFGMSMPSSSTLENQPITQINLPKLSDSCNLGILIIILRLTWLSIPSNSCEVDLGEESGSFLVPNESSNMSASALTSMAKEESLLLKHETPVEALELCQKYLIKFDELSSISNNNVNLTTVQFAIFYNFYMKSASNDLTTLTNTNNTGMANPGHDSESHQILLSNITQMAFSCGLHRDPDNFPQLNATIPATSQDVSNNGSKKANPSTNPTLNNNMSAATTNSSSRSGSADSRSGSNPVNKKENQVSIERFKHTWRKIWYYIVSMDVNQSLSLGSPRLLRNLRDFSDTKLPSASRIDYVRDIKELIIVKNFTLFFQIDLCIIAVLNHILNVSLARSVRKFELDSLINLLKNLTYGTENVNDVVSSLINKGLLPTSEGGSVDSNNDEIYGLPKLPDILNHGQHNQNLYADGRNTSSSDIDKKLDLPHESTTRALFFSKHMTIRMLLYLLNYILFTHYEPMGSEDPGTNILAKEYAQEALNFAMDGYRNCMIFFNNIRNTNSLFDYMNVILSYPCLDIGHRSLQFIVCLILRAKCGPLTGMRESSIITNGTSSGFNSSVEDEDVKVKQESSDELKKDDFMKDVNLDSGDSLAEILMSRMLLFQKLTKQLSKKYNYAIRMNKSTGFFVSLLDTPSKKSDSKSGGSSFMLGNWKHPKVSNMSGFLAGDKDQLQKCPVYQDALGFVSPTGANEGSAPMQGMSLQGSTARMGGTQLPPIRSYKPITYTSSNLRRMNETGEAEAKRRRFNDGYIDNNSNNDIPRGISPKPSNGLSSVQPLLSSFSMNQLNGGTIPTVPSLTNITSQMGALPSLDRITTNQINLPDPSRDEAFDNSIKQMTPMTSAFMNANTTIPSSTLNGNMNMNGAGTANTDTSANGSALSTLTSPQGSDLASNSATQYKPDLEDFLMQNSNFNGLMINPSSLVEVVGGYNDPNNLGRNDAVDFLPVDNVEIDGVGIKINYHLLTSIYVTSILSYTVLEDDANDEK

Sequence | PBM E-score
CCGAAACA | 0.288
ATATCCGC | 0.387
CCTCGGCC | 0.346
CGGGTGAG | 0.201
CCCCACTC | -0.186
TAGACACA | -0.156
ACCAGTTA | -0.225
GCCAAGTA | -0.218
AGATAAGC | -0.0608
TGGATGAA | -0.183
ACCGAAGA | 0.207
ACTCCGAC | 0.353
CTATCGGA | 0.452
AGAGCAGA | -0.17
CGGTCTGA | 0.205
CCGGTTAC | 0.279
TATCCGCA | 0.253
GGGCGGAA | 0.267
ACGGGGAC | 0.159
AACGCCGG | 0.397
TAGCCGAA | 0.314
CTCTCGCA | -0.179
ACCCGATG | 0.3
ACCCGTAC | 0.0493
CCGTCCGC | 0.231

Sequence | PBM E-score
ATGAGTTA | -0.207
CCCCCCCC | -0.27
TAAAAGGA | -0.0643
GCGTTGAC | -0.207
AAATTCCA | 0.0643
GGCAAGGA | -0.0722
GGGTTTAA | 0.387
CGGCCGGC | 0.422
CGGTCAAA | 0.269
CCGCCCGC | 0.3
CGCGGACA | 0.335
CGAAAGTA | 0.0968
GCGGAGCA | 0.211
GGATATAC | 0.319
AAGTCCGG | 0.47
AATTCGGA | 0.414
GCTCCGTA | 0.297
CCACCGGC | 0.233
AACGATAC | -0.2
CAGATTAG | -0.167
AAACCCTA | -0.136
ATTTCCGG | 0.459
AAATTGAG | -0.0939
ACGGGCCC | 0.214
ATAACTCG | 0.205

Sequence | PBM E-score
ACGGCAAC | -0.0151
AAGCCGAT | 0.399
TGCGGTAA | 0.042
GGGGCATA | 0.0612
GGGTCCGA | 0.38
CTGCCCGA | 0.202
GGATCCAC | 0.059
CCGGCAAG | 0.269
CGACCGGA | 0.412
CGAATTAC | 0.15
ATTTTCCC | 0.123
AACCGGCA | 0.158
CTTAGGAC | -0.283
ACCGAGAA | 0.271
CCGCCGGA | 0.402
ACGACCGG | 0.292
AACCAACG | -0.104
GAGACCGC | 0.0393
GGACCCTA | -0.0296
AGACCTCT | -0.208
ACGCTTGG | -0.193
GCGCAAAA | -0.00131
TATTTGGA | -0.215
ACTCCGAT | 0.406
GCGGGCCC | 0.216

Sequence | PBM E-score
ACGATATC | 0.0796
GCACGGAA | 0.215
CCGGGCCG | 0.425
AGGAGCTA | -0.192
CCCGGGTA | 0.315
GCCCGATA | 0.423
AGAATCAT | -0.259
GTATCGGA | 0.415
CGCAGGGC | -0.0256
CCGCCGCA | 0.135
CCTCGGGC | 0.31
ATCCCGGG | 0.376
GTTTCCGA | 0.379
CCGGCCGG | 0.456
AAAAGGAA | 0.0913
ACCGGCCA | 0.284
ACCGGAAT | 0.36
GATCCGCA | 0.253
CCGATATC | 0.458
ACCGCACG | -0.0174
CGCGGGCA | 0.256
ACGGCCGG | 0.392
CCGGCTAA | 0.331
AGGAAGTA | 0.0541
CCAGTGCG | 0.0478

Sequence | PBM E-score
GCTGCTCA | -0.241
ACTCCGGC | 0.389
GGGTCCAA | 0.15
AACTGAAT | -0.215
CCGGAGCG | 0.359
TCGGAACA | 0.349
AGTCCGAG | 0.428
ATCGGAAA | 0.426
AGATCGGC | 0.267
CTATCTCC | 0.358
ATTCTGGC | -0.0263
CACGTCAC | -0.125
AATGGTCA | -0.179
AATTCCGC | 0.336
CGACCTTC | 0.0839
TAGTTTCA | -0.024
AGGGATAC | -0.181
CATGCCGA | 0.17
ACGGAATC | 0.28
CGTACGAG | 0.0155
AACCGGGG | 0.301
AAGCCGTC | 0.27
ATTCTCCA | -0.157
GGTGATAA | 0.378
ATCAAGAG | -0.172

Sequence | PBM E-score
ATCCGAGG | 0.39
ATCCGGGC | 0.364
CGCCGCGA | 0.213
AATATCCC | 0.109
CCGAAGTA | 0.365
AGTCCAAA | -0.119
AATCCCCC | 0.133
CGTTGGTC | -0.0912
AGCAACTA | -0.0755
CCTTAGGC | -0.184
AAACGTCG | 0.00491
GAGGGAGC | -0.175
GCCGGGAA | 0.326
CACGATAG | -0.138
GTGGATCA | -0.21
CGAGATGC | -0.0846
CCGAAACC | 0.298
GCGCCGAA | 0.359
AACCTGTG | -0.315
CGGAAACA | 0.384
ACTCGTCG | -0.172
ATTGTCCG | 0.396
ATTACCGA | 0.348
GAAACCGA | 0.274
ACGAAATC | 0.0404

Sequence | PBM E-score
AGTCCGAT | 0.432
CTGGACAA | -0.215
CAGGCCGG | 0.166
ACGGCCCG | 0.249
CATCCGGG | 0.278
CCGTTCCA | 0.172
ATTCAAAG | -0.213
CCCGGATA | 0.325
ACCGGAGG | 0.399
CAGGACAA | 0.0261
AACGGATA | 0.398
TCCGATAA | 0.45
CATGGACA | -0.324
AGAGAACG | -0.258
ATTCCGGA | 0.432
AATCCGCT | 0.243
TCCGAAGA | 0.419
GACAGAGC | -0.162
AACGGCCT | 0.074
CAGAGATA | -0.182
AGCCGGGG | 0.268
TCTGTGAA | -0.101
CCTCGGCG | 0.37
GCGATAGA | 0.223
